FBPA coupling cs: counter-screen for Giardia aldolase inhibitors: coupling enzyme system; hit rate 0.67% among 290,000; activity change, negative = inhibition, % at 58.2 µM, hits read low; coupling enzyme system counterscreen, AmpLite Red fluorescence; in the data active means activity change below about -30%
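Fluorescence at 525 nm excitation and 598 nm emission measured inhibition of the coupled detection system without aldolase. Compounds (at 57.5 uM final) were preincubated 10 min at room temperature with coupling enzyme reagent before a 20 min substrate/AmpLite Red step.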
TSHR antag: human thyrotropin receptor antagonism | hit rate 0.2% among 330,000 | activity change, negative = inhibition, % at 11.5 µM | TSHR-expressing cells, TSH-stimulated cAMP HTRF, 2 h; active compounds read low;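 active means activity change below a set negative limit, meaning inhibition stronger than a set level, cut at about -70% in these data; inconclusive means activity change between two set negative limits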
Target sequence (P16473 whole entry, looked up): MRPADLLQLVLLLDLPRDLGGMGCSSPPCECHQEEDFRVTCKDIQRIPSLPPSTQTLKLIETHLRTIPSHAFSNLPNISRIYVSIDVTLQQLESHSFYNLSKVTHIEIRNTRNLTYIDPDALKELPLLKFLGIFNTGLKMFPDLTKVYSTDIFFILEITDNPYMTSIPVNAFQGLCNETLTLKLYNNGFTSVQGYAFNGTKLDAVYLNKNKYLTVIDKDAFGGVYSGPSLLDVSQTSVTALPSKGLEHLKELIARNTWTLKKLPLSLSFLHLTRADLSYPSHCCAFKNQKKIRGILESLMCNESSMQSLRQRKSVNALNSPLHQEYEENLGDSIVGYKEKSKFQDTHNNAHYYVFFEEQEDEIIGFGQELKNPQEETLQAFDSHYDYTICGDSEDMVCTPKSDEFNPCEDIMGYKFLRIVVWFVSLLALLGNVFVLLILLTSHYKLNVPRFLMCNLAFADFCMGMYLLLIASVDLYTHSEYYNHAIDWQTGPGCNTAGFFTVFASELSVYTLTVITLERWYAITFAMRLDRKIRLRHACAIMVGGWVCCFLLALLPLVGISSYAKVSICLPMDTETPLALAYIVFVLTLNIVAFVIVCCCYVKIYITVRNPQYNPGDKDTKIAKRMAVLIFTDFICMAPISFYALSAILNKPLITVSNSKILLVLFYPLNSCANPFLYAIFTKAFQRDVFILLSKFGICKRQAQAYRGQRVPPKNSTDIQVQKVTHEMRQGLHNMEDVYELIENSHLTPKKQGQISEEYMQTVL
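Antagonism was scored as loss of TSH-driven cAMP in TSHR cells, stimulated with 4nM TSH (EC80) for 2 hours at 37 deg C and detected by homogeneous HTRF competition immunoassay.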
ELG1 repair inh: inhibitors of ELG1-dependent DNA repair in HEK293T cells. hit rate 2.3% among 330,000. Potency, µM (highest dose often 46.1 µM), without a hit: at the highest dose activity change, negative = inhibition, most hits filed as inhibitors. HEK293T ELG1-luciferase reporter, luminescence, 16 h; DNA damage induced by 5-fluorouridine; further: potency means the concentration at half of the fitted maximal effect; nearly all actives have a fitted effect of over 55% in size
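Step one: seed 2,000 cells per well. Step two: pin-transfer compound or DMSO alongside 5-fluorouridine. Step three: incubate 16 hr, 37 °C, 5% CO2. Step four: add ONE-Glo, wait 30 min, read luminescence.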
VP16 counter: Gal4-VP16 reporter inhibition counter-screen; Potency, µM (titrated, usually from 53.6 µM), for inactives: top-dose activity, negative = inhibition, hits mostly inhibitors; Drosophila S2 Gal4-VP16 UAS-luciferase, luminescence, 20 h; hit rate 3.5% among 310,000;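 further: Gal4-VP16 expression switched on by copper sulfate through the metallothionein promoter; potency means the concentration at half of the fitted maximal effect; nearly all actives have a fitted effect of over 50% in size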
RORgamma inh: blocks mouse ROR gamma transcriptional activity; Drosophila S2 Gal4-RORgamma UAS-luciferase reporter, 20 h; Potency, µM (highest dose often 53.6 µM), for the others: at the highest dose activity change, negative = inhibition, most hits filed as inhibitors; hit rate 5.4% among 310,000; AID 2551; further: potency means the concentration at half of the fitted maximal effect; nearly all actives have a fitted effect of over 60% in size
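Stably transfected Drosophila Schneider cells are the test system, with ROR gamma fused to Gal4 and luciferase under UAS control; luminescence is read after 20 hr of 700 uM copper sulfate induction at ambient temperature.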
Starred values were filed as active, the others as inactive; u = inconclusive; x = no result given; [ ] = dose if it differs, or a comment. Sampled rows, rich in hits. Any-hit rate of the full collection: about 8%. Unless noted, the call rests on the fitted dose curve; in most records, active means well fitted curve in the direction sought with a large enough effect; inconclusive means small, poorly fitted or top-dose-only effect, or another doubt; inactive means no such curve, though single readings can be large; an effect the other way counts as inactive or inconclusive. On the % scale 0 is the no-effect control and ±100 the full control effect.

SMILES	FBPA coupling cs	TSHR antag	ELG1 repair inh	VP16 counter	RORgamma inh
CC(C)(C)C1CCC2(CC1)C(C#N)=C(SCC(=O)NC1CCCCC1)NC(=O)C2C#N (stereo not drawn)	0	-25	u	-20%	38%
CCCCN(CC)S(=O)(=O)c1ccc(C(=O)Nc2nnc(CSC)o2)cc1	8	2	u	1µM*	0.71µM*
Cc1cc(Nc2ccccc2)n(-c2ccccc2)n1	4	2	u	11%	-6%
OC[C@H]1O[C@@H](O[C@@H]2OC=C[C@H]3[C@H](O)[C@@H]4O[C@]4(CO)[C@@H]23)[C@H](O)[C@@H](O)[C@@H]1O	7	x	x	-10%	-23%
Cc1cccc2nc(CSc3nc4ccccc4o3)cn12	5	4	u	u	18µM*
COc1ccccc1C1=NNC(=NCc2ccccc2)SC1	0	-3	30%	-5%	11µM*
Cc1cc(NC(=O)COc2ccccc2)n(-c2ccccc2)n1	-2	-17	16µM*	-10%	-7%
Cn1c(-c2sc(=S)n(-c3ccccc3)c2N)nc2ccccc21	0	-9	13%	-2%	7.9µM*
CC(C)C[C@@H](CC(=O)N[C@@H](CCC(=O)O)CC(=O)O)NC(=O)[C@@H]1CNCC[C@H]1NC(=O)C[C@H](CCCN)NC(=O)C[C@H](Cc1c[nH]c2ccccc12)NC(=O)[C@@H]1CNCC[C@H]1N	-1	x	x	-15%	-19%
COc1cc2c(cc1NC(=O)CSc1nnc(Cc3cccs3)n1C)oc1ccccc12	0	-7	u	-5%	-7%
O=C(Nc1ccccn1)c1ccc(CN(c2ccccc2)S(=O)(=O)c2ccccc2)cc1	-2	-3	18µM*	1%	-16%
Cc1cccc(NC(=O)NCCc2ccc(Cl)cc2)c1	1	-8	16%	17%[10 µM]	15%
CC[C@@H](C)[C@H](CNC)NC[C@@H](Cc1cccc2ccccc12)NCCc1cccc(C(F)(F)F)c1	-6	5	u	u	13µM*
O=c1cnc2cnc(N3CCNCC3)nc2n1Cc1ccc(F)cc1	1	x	x	-5%	-6%
COc1ccc(CCNC(=O)c2oc3ccc(OC)cc3c2C)cc1	x	3	4%	-16%	11µM*
Cc1ccc(S(=O)(=O)CNC(=S)c2cccc(Cl)c2)cc1	0	-8	-9%	u	22µM*
CCN1CCN(C(=O)Nc2cc(Cl)ccc2OC)CC1	-1	-5	9%	-11%	-12%
NC(=O)N/N=C1\CCS(=O)(=O)c2ccc(F)cc21	2	0	-2%	-1%	-17%
C=CCNC(=O)CSc1nc2sc3c(c2c(=O)n1CCCOC)CCC3	3	10	-20%	2%	1%
CCN(C[C@H]1N[C@@](CC)(C(=O)OC)[C@H]2C(=O)N(Cc3ccccc3)C(=O)[C@@H]12)C(=O)c1ccc(F)cc1	x	-4	16µM*	x	x
O=C(Nc1nnc(-c2ccc3c(c2)OCCO3)o1)c1ccc(Cc2ccccc2)cc1	-1	-3	-11%	7.1µM*	5.6µM*
Cc1ccccc1C(=O)N1CCN(c2ccc(NC(=O)c3cccc(OC(C)C)c3)cc2)CC1	x	-26	16µM*	u	45%
O=C(NCCc1ccc(F)cc1)C1CCN(C(=O)Nc2ccccc2)CC1	x	1	8%	x	x
COc1ccccc1-n1c(CNC(=O)c2cccs2)n[nH]c1=S	0	2	-2%	4%	-23%
COc1ccc(CNCC(=O)Nc2cc(OC)cc(OC)c2)cc1	4	6	u	-5%	51%
SMILES	FBPA coupling cs	TSHR antag	ELG1 repair inh	VP16 counter	RORgamma inh
COc1cc2nc(CN3CCN(S(=O)(=O)c4ccccc4C(F)(F)F)CC3)[nH]c(=O)c2cc1OC	x	-3	u	x	x
COc1ccc(/C=C/C(=O)c2ccc(O)cc2O)cc1	2	x	x	u	0.04µM*
Cc1cc(C)n(CCC(=O)Nc2ccc(-c3ccno3)cc2)n1	-1	16	5%	-2%	-10%
COc1ccc(CCN(Cc2ccccn2)C(=S)Nc2ccccc2F)cc1OC	-1	0	u	-4%[10 µM]	13µM*
CC(C)Cc1nnc(NC(=O)CCC(=O)NCc2ccccc2Cl)s1	0	0	5%	4%	-22%
COCC(C)n1c(SCC(=O)NC(=O)NC2CCCC2)nc2ccccc2c1=O (stereo not drawn)	x	-2	-12%	x	x
COc1ccc(N2CCN(C(=O)c3ccccc3NS(=O)(=O)c3ccc(C)cc3)CC2)cc1	x	-18	9%	5%	16%
Cn1nccc1C(=O)Nc1ccc2c(c1)OCCO2	1	-2	u	-11%	-37%
CCN(c1ccccc1)S(=O)(=O)c1ccc(C(=O)Nc2nnc(C3CC3)o2)cc1	8	-2	10µM*	0.56µM*	0.25µM*
O=C(c1ccccc1)c1coc2c1C(=O)c1ccccc1C2=O	-21	33	u	u	18µM*
N#C/C(=C(/O)c1ccc([N+](=O)[O-])o1)c1nc2ccccc2[nH]1	-2	-1	u	-9%	3%
Cc1ccc2nc(SCC(=O)Nc3cccc(S(=O)(=O)N(C)C)c3)[nH]c2c1	-1	-4	u	3%	u
CC1(C)S[C@@H]2[C@H](NC(=O)[C@@H](N)c3ccc(O)cc3)C(=O)N2[C@H]1C(=O)O	1	x	x	5%[17 µM]	8%[16.9 µM]
S=C(NCC1CCCO1)Nc1ccccc1Cl (stereo not drawn)	1	-3	8%	16%	u
Cc1nc([N+](=O)[O-])c(Sc2nc3ccc([N+](=O)[O-])cc3[nH]2)n1Cc1ccccc1	3	7	-33%	u	16µM*
COc1cc(C(=O)Nc2cccc(-c3cn4cccnc4n3)c2)cc(OC)c1OC	0	-3	u	-1%	-24%
Cc1nn(-c2ccccc2)c(C)c1/C=N/n1c(-c2ccncc2)n[nH]c1=S	0	-8	5%	1%	-28%
CS(=O)(=O)Cc1ccc(C(=O)NC2CCCc3ccccc32)cc1 (stereo not drawn)	0	4	5%	3%	-3%
CCOC(=O)C1=C(C)N(C[C@@H]2CC[C@@H](Cc3ccc4cc(OC)ccc4c3)O2)C(=O)NC1c1ccc(OC)cc1 (stereo partly drawn)	x	-16	u	x	x
COCCNc1nnc(SCC(=O)c2c[nH]c3ccccc23)s1	-21	0	-1%	35µM*	u
CCn1c(CSc2nc3ccccc3s2)nc2ccccc21	-2	-36	-11%	u	10µM*
